Over roughly 33,000 sequences, “E-score (-0.5 to 0.5)” has its median near -0.013; the highest 2% begin near 0.3. The entries come from a sample that favours the highest values as a whole.
molecular target: T1, Msn1 (UniProt P22148); assay: PBM E-score (8-mer binding enrichment) (E-score (-0.5 to 0.5)); higher = stronger / more preferred TF binding; conditions: protein concentration: 200 nM; construct: GST-full length
T1 sequence: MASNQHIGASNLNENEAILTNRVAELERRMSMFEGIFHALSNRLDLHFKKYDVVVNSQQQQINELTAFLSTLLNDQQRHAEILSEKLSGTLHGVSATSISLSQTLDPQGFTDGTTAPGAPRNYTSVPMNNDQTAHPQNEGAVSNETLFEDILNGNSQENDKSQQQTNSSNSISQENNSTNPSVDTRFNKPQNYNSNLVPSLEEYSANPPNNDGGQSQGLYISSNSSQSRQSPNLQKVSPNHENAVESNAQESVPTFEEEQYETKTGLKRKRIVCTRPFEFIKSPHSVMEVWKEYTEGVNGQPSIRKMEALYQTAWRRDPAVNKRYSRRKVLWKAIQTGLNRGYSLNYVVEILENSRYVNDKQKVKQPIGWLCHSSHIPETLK
Procedure: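 Universal 'all 10-mer' protein binding microarrays (Agilent AMADID 015681) probed with GST-tagged S. cerevisiae TFs (full-length or DBD) made by in vitro transcription/translation (PURExpress), about 100-200 nM. Bound TF was detected with fluorescent anti-GST. Each ungapped 8-mer (which stands for itself and its reverse complement) is scored by the PBM enrichment score (E-score), a modified Wilcoxon-Mann-Whitney statistic from -0.5 to +0.5, computed with the Universal PBM Analysis Suite. Scale: above 0.35 generally sequence-specific binding.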

Row | Sequence | PBM E-score
1 | AAGTCTAC | 0.0709
2 | CATAGACA | 0.35
3 | AAGGTCCG | -0.0417
4 | GGTGCTAC | -0.204
5 | TCGACACA | 0.133
6 | GAAGACCA | -0.102
7 | AGGGCCAT | -0.246
8 | AAATCTGT | 0.138
9 | ACGAGACA | 0.275
10 | AAGCCAAG | -0.237
11 | ATCGTGCA | 0.125
12 | CATATGCC | 0.00819
13 | GCGTGTAC | 0.203
14 | AGATGTTC | 0.0457
15 | GCCTAGTA | -0.087
16 | CATGGACG | 0.137
17 | ACTCGAGT | 0.14
18 | AGTCTTGC | -0.0197
19 | AATATGTG | 0.181
20 | AAGTACCA | 0.107
21 | GCGGGACC | -0.22
22 | ACATGTCT | 0.436
23 | AGACAGAC | 0.279
24 | TCATGTCA | 0.252
25 | GGGACCAC | -0.255

Row | Sequence | PBM E-score
26 | GGAGTTAA | 0.0335
27 | CGAGAGTC | -0.131
28 | AGGAGACG | -0.298
29 | CAAGGGCG | -0.191
30 | CATAAAGC | -0.057
31 | ATTGAGAG | -0.0651
32 | AGCAGTTG | -0.0796
33 | TTCGACAA | 0.191
34 | ACCGCGTG | -0.118
35 | AGAGATAT | 0.0248
36 | TAGGACCA | 0.202
37 | TGCACACA | 0.0221
38 | GCATGTCC | 0.459
39 | ACTCAAAG | 0.0435
40 | ACTGTCCA | 0.0386
41 | TAATGACA | 0.307
42 | CCGGACAG | 0.227
43 | CGAGGGCG | -0.271
44 | AATCCAAG | 0.0229
45 | GGGACACC | 0.185
46 | ATGTACAC | 0.268
47 | ATTAGGAC | 0.37
48 | ATTTTGTA | 0.209
49 | ATCGCAAA | 0.0406
50 | ACATTTGG | 0.177

Row | Sequence | PBM E-score
51 | AGGTACCA | -0.036
52 | GTGATCTA | 0.00906
53 | AAGCTCGT | 0.0392
54 | GAGTGTCC | 0.232
55 | GCCGGAGA | 0.0857
56 | ATACCATA | 0.0438
57 | ACAGACAA | 0.44
58 | CGAAGCAC | 0.0622
59 | ATGTACAT | 0.324
60 | CCTAGCCA | -0.0603
61 | CAATGCAG | -0.0326
62 | ACCGGACT | 0.0676
63 | CGTATCAA | 0.0969
64 | CAGTGTCA | -0.105
65 | ATGAAGTC | -0.0197
66 | TATGGAAA | 0.071
67 | CTGTCTAC | -0.0627
68 | AGCTGGTC | -0.0428
69 | CCGGCCGA | 0.106
70 | TCGTGACA | 0.314
71 | GTCCAAAA | 0.318
72 | GATCTGTA | -0.0087
73 | AGGGTAAG | 0.00826
74 | ATAAGTCC | 0.422
75 | CGCTATAC | -0.194

Row | Sequence | PBM E-score
76 | AGACATAT | 0.47
77 | ATGATCTG | 0.0873
78 | AATGTACA | 0.294
79 | ATACATAC | -0.0367
80 | AAGGACTG | -0.0408
81 | CCAATGAC | -0.00959
82 | AATGGACT | 0.19
83 | CCCTAAAC | -0.171
84 | AAAGACAT | 0.387
85 | AAATTGTA | 0.222
86 | AGATGTCA | 0.309
87 | CACCATAG | -0.153
88 | AGAGATCG | -0.0703
89 | AGCAATTG | 0.00301
90 | GGTGGTAC | -0.152
91 | CACAATGG | 0.0832
92 | ACGTCATA | 0.235
93 | GTATGACA | 0.294
94 | CAAGTGAA | 0.223
95 | AACGGGTC | -0.155
96 | ACAGGACT | -0.0485
97 | CGGGGACG | -0.152
98 | ATATTAAT | 0.243
99 | GCTTGTCA | 0.209
100 | GGTTTGTA | 0.0228

Row | Sequence | PBM E-score
101 | CTTGTCTC | 0.319
102 | AATACCCA | -0.0704
103 | CGAATGTA | -0.00301
104 | GACGTCAA | -0.00044
105 | GCATTGAA | -0.0579
106 | AACGGACG | 0.0165
107 | AAAAAGTC | 0.418
108 | ATACAATA | 0.114
109 | TGAGAGAA | 0.00621
110 | CGAGTGGC | -0.181
111 | CCGATTGC | 0.104
112 | GCTTCTTA | -0.0464
113 | ATGTCATG | 0.411
114 | GCACCCAC | -0.091
115 | GCGTATCC | -0.037
116 | TAACATAA | 0.214
117 | AATGACAC | 0.213
118 | GGGGACAC | 0.28
119 | GCTCGAAA | -0.00351
120 | ACATGTAG | 0.244
121 | ATAGATCC | -0.0574
122 | TAGACATA | 0.41
123 | AAAATTGT | 0.357
124 | GCTAGGAC | 0.267
125 | ACAGGGAT | -0.147

Row | Sequence | PBM E-score
126 | GGACATAA | 0.477
127 | ATTGTGTA | 0.14
128 | ACAAGAGG | -0.011
129 | CAGTGCTC | -0.259
130 | AATATGCC | -0.141
131 | GCATTTAA | 0.0963
132 | ACGACACA | 0.172
133 | ATCCCGTC | -0.0856
134 | CGGACTGA | 0.0816
135 | TCCACGGA | 0.299
136 | ACATGTTC | 0.147
137 | CCAGCGGC | -0.0286
138 | GCATAAAA | 0.128
139 | ATAGGACC | -0.11
140 | CGTGTCCA | 0.424
141 | GAGGACCA | -0.184
142 | ATGACATC | 0.349
143 | ACATTTCC | 0.329
144 | TACAAGAA | 0.169
145 | CGGACAGA | 0.302
146 | ATCGGACG | 0.00151
147 | ACGACAAA | 0.435
148 | ACAATACT | 0.325
149 | AACAAGTA | -0.0396
150 | TCACCCCA | 0.108

Row | Sequence | PBM E-score
151 | AAAATTTG | 0.16
152 | AGCATGTC | 0.318
153 | AATTGTAC | 0.365
154 | GCATTTAC | 0.0372
155 | AATGTGTC | 0.3
156 | GTGACATA | 0.328
157 | TATATTAA | 0.232
158 | ATACCCAA | 0.195
159 | CACATGTG | -0.149
160 | AAGGACGT | 0.32
161 | CACAAGGA | 0.0619
162 | ACGGGACT | 0.0899
163 | ACCCGAAG | -0.0262
164 | GTGCTGAA | -0.191
165 | AGAGACAA | 0.375
166 | GACAATCC | 0.355
167 | CACCCCGC | -0.0608
168 | ACTGTCTC | -0.00421
169 | CCTGACAA | 0.202
170 | AATCGATG | 0.144
171 | ATGGGCAA | 0.0683
172 | GCAACCGC | 0.0753
173 | GATTGCAC | 0.0495
